Experimental data published in PMC13494018.
Unmarked numbers belong to inactive results. No rule for the calls is given here.

B1: design_486_d4f32670-1303-4d79-8413-1b14cb3eff50_194_dldesign_0_cycle1_af2pred (protein)
chain: GVEEAYDVAKALAEQAIKANAADPEAKKKAEEALKKAEEAYKNAPKIDPAEAAYKIMKEAAKAAKQYLAAVAK
B2: design_486_d4f32670-1303-4d79-8413-1b14cb3eff50_300_dldesign_0_cycle1_af2pred (protein)
chain: SELDEELLERAKRLLETAKAAGAAGDKETVQQALGEAVELAAEAQRHRDVVSEETWQAIQQALNTAAQHAIAL
B3: design_486_d4f32670-1303-4d79-8413-1b14cb3eff50_394_dldesign_0_cycle1_af2pred (protein)
chain: AEANVALGKRMLEAGKKLAEETKELAKKAKKGEDKEGAKEAAKVALAFAETLELVAEGVPEIAEELKKAAKELKEAAEKALKAAKAA
B4: design_486_d4f32670-1303-4d79-8413-1b14cb3eff50_402_dldesign_0_cycle1_af2pred (protein)
chain: ADEEKVKQAKKLAEEALRLAKEDPEKAKKKLEEAAKLAAASPAALEILLSVAGELYRINPEVGKAARQAFATAATAIV
B5: design_486_d4f32670-1303-4d79-8413-1b14cb3eff50_440_dldesign_0_cycle1_af2pred (protein)
chain: AGKEIAKKMGKAVAERLAKQAPSVAEEAKKAAEAIEKGDYEEAKKEAEKALEIGKKNPKEYKVVKAGVETLKVLADAIAAS
B6: design_486_d4f32670-1303-4d79-8413-1b14cb3eff50_521_dldesign_0_cycle1_af2pred (protein)
chain: DAAALAARTARAIRDQAVRTVAAEEGPEAAEIARAAGEAVLAGDFEEGRRLAERVGRARAFVLSNVESIALLVEG
B7: design_486_d4f32670-1303-4d79-8413-1b14cb3eff50_565_dldesign_0_cycle1_af2pred (protein)
chain: MTEEELIQRTADANVRQVRRVAVEEGLEAGRRQLELNVKSLESVGATEIAAEMERRAEAALAEAAAELARRAAE
B8: design_486_d4f32670-1303-4d79-8413-1b14cb3eff50_567_dldesign_0_cycle1_af2pred (protein)
chain: DTVVANALAAQLVLEAIGLAAAGNIEEALKKLREAAKVASPESAAVLEAAARTIAEEGLPPEEAVAVFNAALAVVQKNAIAAA
B9: design_486_d4f32670-1303-4d79-8413-1b14cb3eff50_721_dldesign_0_cycle1_af2pred (protein)
chain: MNLYESTLLVAEGAIQTAQQAAELATDPAIKAQAKELKERAQEIRDRVKARGTATNEEGQEAVRLLNQASKLLAQAK
B10: design_486_d4f32670-1303-4d79-8413-1b14cb3eff50_760_dldesign_0_cycle1_af2pred (protein)
chain: EAEEAARRARELAERARAARDAGLADPAKANEALGVALDAMRELAEIAERYPEVAEVAREAARVAAEAATALAKQAAAYYAAQRA
B11: design_486_d4f32670-1303-4d79-8413-1b14cb3eff50_788_dldesign_0_cycle1_af2pred (protein)
chain: MREEAERVRRRAEEVEELAAKASPAVAAQVRARARAARTFAEAALRSPDPELAAQAVAAAEANVEAAEQLLAADA
B12: design_486_d4f32670-1303-4d79-8413-1b14cb3eff50_798_dldesign_0_cycle1_af2pred (protein)
chain: GVQALAAATLEAMELAKKIGANEAVRNLGAALAVAGTRHPELAPEFTKRVEELLKLAKEAAKGDKEEAAKLVAEEARKLRDAALAA
B13: design_486_d4f32670-1303-4d79-8413-1b14cb3eff50_819_dldesign_0_cycle1_af2pred (protein)
chain: SLEELRRKAVRKAQEAMATASKVAIAAKAAGDAATAAKANELLVKAQEALKEAVEGKNVEEALRRAEELLEEAKKLAKE
B14: design_486_d4f32670-1303-4d79-8413-1b14cb3eff50_845_dldesign_0_cycle1_af2pred (protein)
chain: SAAEQQLQQAKGYITLANAIARDPNPTPEQLQLAKEAAQQAIKLAEQVEKAVGEKGKEVKKQAEEALAKVQALL
B15: design_486_d4f32670-1303-4d79-8413-1b14cb3eff50_897_dldesign_0_cycle1_af2pred (protein)
chain: NPQGEAAVRYAEIAARARRLAEEARAAGREELAAEFQRIAEAARAALRRAVAANVAGEDRSEELVAEAERLERELEELERRFR
B16: design_486_d4f32670-1303-4d79-8413-1b14cb3eff50_969_dldesign_0_cycle1_af2pred (protein)
chain: AQAERDAAARKIAAAHLNHAAKVAEALAKEAKDPKVKKKLKEAAKKAKELAKEAAKGNAAEAGEKAVEAAKLLAEARRLYEEDK
B17: design_486_d4f32670-1303-4d79-8413-1b14cb3eff50_973_dldesign_0_cycle1_af2pred (protein)
chain: DPAERAAEFRRRAEEVAAIYLAAAQANPAMAPVMAANVLATMRAWAAVWADNPAVAAAALEVGREAAARIA
B18: design_486_d4f32670-1303-4d79-8413-1b14cb3eff50_1043_dldesign_0_cycle1_af2pred (protein)
chain: AAEKEAEAARLERLMQAYVAAAMAGAARVTGNEATAAAQLAKARALDPEVAGELEAAVLADPQAALAEALERARAAEERLRALREE
B19: design_486_d4f32670-1303-4d79-8413-1b14cb3eff50_1067_dldesign_0_cycle1_af2pred (protein)
chain: ANAAQIKAAAQAAYKSAKEIAEEALELAKEGKKEEAEKKLKGAEKLGEIAAALAAQYGAAGDPAEGAALAKDIKEYLKEAKKELEKL
B20: design_486_d4f32670-1303-4d79-8413-1b14cb3eff50_1137_dldesign_0_cycle1_af2pred (protein)
chain: MEEAEEVMRRTFELAREARELRAEAERLAKLAEESGEAAPEAAAARAKAEEKVAEARRLGEEYPGAAALAEGTLAG
B21: design_486_d4f32670-1303-4d79-8413-1b14cb3eff50_1336_dldesign_0_cycle1_af2pred (protein)
chain: DAAAQAKAVAEKGVELIKKADPETGKKVGELVEKGAASANAASLLLEAAQLAAEAAKKKGWTPEMRQGVHLLLLASSLAHQAAVAAA
B22: design_486_d4f32670-1303-4d79-8413-1b14cb3eff50_1357_dldesign_0_cycle1_af2pred (protein)
chain: GMSEELAKELAEKVTKALAAASKAAAAALANPAVAAQANALLAQAVDYALKFQEAAKKDVEEAKKEAEKAIAAANELKALAAAA
B23: design_486_d4f32670-1303-4d79-8413-1b14cb3eff50_1359_dldesign_0_cycle1_af2pred (protein)
chain: AAAAADRAFAITKATAEASMKLMETMTAESALKLGETVAAILRAMAKAYPAHAAELNALADKVEATAKAVAEAKK
B24: design_486_d4f32670-1303-4d79-8413-1b14cb3eff50_1391_dldesign_0_cycle1_af2pred (protein)
chain: DARLKKAAELLKKHTEAVLKGPVHPEAKLATAEVAIESAQGIYKAGADDAEVKAAAKEALAAAKELKERAEKELAAAEAAAAAA
B25: design_486_d4f32670-1303-4d79-8413-1b14cb3eff50_1473_dldesign_0_cycle1_af2pred (protein)
chain: GSMAAAAAAEAARRAALLAEAQAKMNEASKAAIEATKTDPAKAKYYNEALALYQEAAALANDGSKYEEAKEKLKEGDKLMEKV
B26: design_486_d4f32670-1303-4d79-8413-1b14cb3eff50_1479_dldesign_0_cycle1_af2pred (protein)
chain: AEATQLLSEAIDLAKEIEENKKKATPEVAKIYDEALEEANKAMNLAAKASVADAATAAKLIAEAKKELEKAKELYEKAKKLEKE
B27: design_486_d4f32670-1303-4d79-8413-1b14cb3eff50_1495_dldesign_0_cycle1_af2pred (protein)
chain: AAALAAAEAKAKAYIEKVKALDPELGKKTAEAVKKGVKSTPETAAALGNEVTAAAPEEAKPYVAAAIAQAILANALS
B28: design_486_d4f32670-1303-4d79-8413-1b14cb3eff50_1517_dldesign_0_cycle1_af2pred (protein)
chain: AEAEKIIKEAKALAKEAKALAAQGAALDPAIAVIAAAAAAAAASAEKMVKENGEAKAEDAKKLLEVAKTLLEQAKAALEAALAAAA
B29: design_486_d4f32670-1303-4d79-8413-1b14cb3eff50_1519_dldesign_0_cycle1_af2pred (protein)
chain: DEVAKLVDETAAAARAAVAAAARTAAAGTPEQSAALSSLMVATLQAVGDAYRALTDPAEAKAAAEKARALAEELAARTAEIQA
B30: design_486_d4f32670-1303-4d79-8413-1b14cb3eff50_1537_dldesign_0_cycle1_af2pred (protein)
chain: AAAAAAARALALAEEAAAALPPDAGARVREMVRRAVALLEAGDAGAAIQTLLDAIRYGTAAARAIDPARAATVANALTRAIVAISAAA
B31: design_486_d4f32670-1303-4d79-8413-1b14cb3eff50_1561_dldesign_0_cycle1_af2pred (protein)
chain: SEVEEKAKELAEKALALVKTGTGEAEAKKLLAAAPPEVVIQAIKVAAEKAKAEGPEMAAYANKLAAAANQALLEKN
B32: design_486_d4f32670-1303-4d79-8413-1b14cb3eff50_1562_dldesign_0_cycle1_af2pred (protein)
chain: MEEREKVAESMKKMLDAIGEIAAAETGEEGKKMAEEAKKEVEEAAKKGLSPEEIAAVANKKAAEILKVTMAAARAK
B33: design_486_d4f32670-1303-4d79-8413-1b14cb3eff50_1569_dldesign_0_cycle1_af2pred (protein)
chain: NAQAKAFLDQGKAKMEAGKALIKEGKYEEAAAEFTRAYSYFLAAAGLARAAGDKALAAEAEKAAKEAEALAKEAKA
B34: design_486_d4f32670-1303-4d79-8413-1b14cb3eff50_1573_dldesign_0_cycle1_af2pred (protein)
chain: SLEEAKKKAKEVTEKGKEDLATLKEIAVQAAKQGQLAGAQAALNSAKVVAKATAEEVAKLVGPEAGEKALKEGEALVKEAKKEVEKAA
B35: design_486_d4f32670-1303-4d79-8413-1b14cb3eff50_1586_dldesign_0_cycle1_af2pred (protein)
chain: AEERAAAIARATLAGSLALMRTMSPEDAIRLMEVLADILLSNPLTREYGERVAELARRAREEGPAAAEEAIREGAEIGEELRAA
B36: design_486_d4f32670-1303-4d79-8413-1b14cb3eff50_1613_dldesign_0_cycle1_af2pred (protein)
chain: AAAYKKAVAALDAVVAEAAAISEGAGLIATNIKTQGLTQGAAAKDPAEAAKIVEAALKLATDSVTKYVESSAALR
B37: design_486_d4f32670-1303-4d79-8413-1b14cb3eff50_1615_dldesign_0_cycle1_af2pred (protein)
chain: DGYIQLAIAYANAAANRASPEVAPKLREVAELAKKGATDPEALKKAIELAKKLAKEVPEVADLLEKAVEYLKEALKAVE
B38: design_486_d4f32670-1303-4d79-8413-1b14cb3eff50_1678_dldesign_0_cycle1_af2pred (protein)
chain: AAMEEKEQRIINAAKANLELAKIALEGAPHNPELALKVLEALARRAKELAEEAKKLGLEEAEKAAKEAAEEIKKYAKEAQALL

Target: CD276, Q5ZPR3
Sequence (Q5ZPR3 whole entry): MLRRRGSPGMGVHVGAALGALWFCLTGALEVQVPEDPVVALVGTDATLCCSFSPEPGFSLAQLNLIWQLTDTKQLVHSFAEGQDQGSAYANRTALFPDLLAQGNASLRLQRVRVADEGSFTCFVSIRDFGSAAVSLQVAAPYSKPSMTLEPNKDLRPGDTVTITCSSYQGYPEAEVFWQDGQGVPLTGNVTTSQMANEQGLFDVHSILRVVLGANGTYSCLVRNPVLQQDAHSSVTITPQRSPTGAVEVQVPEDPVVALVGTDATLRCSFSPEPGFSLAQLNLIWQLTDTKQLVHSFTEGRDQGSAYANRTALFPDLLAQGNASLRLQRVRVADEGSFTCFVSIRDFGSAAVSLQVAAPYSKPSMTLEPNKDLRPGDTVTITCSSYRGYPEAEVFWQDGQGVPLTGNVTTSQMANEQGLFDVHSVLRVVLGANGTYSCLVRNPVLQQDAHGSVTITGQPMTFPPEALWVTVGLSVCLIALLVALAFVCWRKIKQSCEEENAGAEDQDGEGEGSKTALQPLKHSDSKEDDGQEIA

Binder	binding in a display sort
B1	not found
B2	not found
B3	not found
B4	not found
B5	not found
B6	not found
B7	not found
B8	not found
B9	not found
B10	not found
B11	not found
B12	not found
B13	not found
B14	not found
B15	not found
B16	not found
B17	not found
B18	binds (active)
B19	not found

Binder	binding in a display sort
B20	not found
B21	not found
B22	not found
B23	not found
B24	not found
B25	not found
B26	not found
B27	not found
B28	not found
B29	binds (active)
B30	not found
B31	not found
B32	not found
B33	not found
B34	not found
B35	not found
B36	not found
B37	not found
B38	not found
